# Results as given in ChEMBL document CHEMBL1961873, “Compounds: GSK PKIS; Assays: Nanosyn kinase panel” (2012).
# Assays:
# [1] = target: Sphingosine kinase 1 (Homo sapiens) (UniProt Q9NYA1); conditions: at 1 µM;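 further: mean SPHK1 inhibition value reported from the GSK PKIS kinase panel screen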
# [2] = target: T1, Sphingosine kinase 2 (Homo sapiens) (UniProt Q9NRA0); conditions: at 0.1 µM
# T1 sequence (whole entry): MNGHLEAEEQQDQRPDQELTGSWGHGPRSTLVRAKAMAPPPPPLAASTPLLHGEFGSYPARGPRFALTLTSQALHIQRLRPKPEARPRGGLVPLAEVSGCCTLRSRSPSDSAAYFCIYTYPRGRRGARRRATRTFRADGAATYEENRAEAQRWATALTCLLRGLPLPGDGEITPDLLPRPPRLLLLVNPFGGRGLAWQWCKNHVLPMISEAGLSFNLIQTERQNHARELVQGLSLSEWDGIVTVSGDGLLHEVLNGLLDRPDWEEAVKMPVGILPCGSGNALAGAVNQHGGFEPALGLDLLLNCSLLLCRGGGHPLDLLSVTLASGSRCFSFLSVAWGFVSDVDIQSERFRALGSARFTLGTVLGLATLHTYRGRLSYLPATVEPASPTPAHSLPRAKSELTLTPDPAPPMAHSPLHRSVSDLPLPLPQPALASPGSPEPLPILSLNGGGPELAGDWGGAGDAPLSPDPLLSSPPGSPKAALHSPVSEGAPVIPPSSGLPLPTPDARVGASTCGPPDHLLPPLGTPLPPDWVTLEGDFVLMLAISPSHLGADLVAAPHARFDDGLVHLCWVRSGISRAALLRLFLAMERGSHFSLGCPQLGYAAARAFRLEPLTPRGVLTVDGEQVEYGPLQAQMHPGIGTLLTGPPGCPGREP
# [3] = target: T1, Sphingosine kinase 2 (Homo sapiens); conditions: at 1 µM
# [4] = target: Casein kinase II subunit alpha (Homo sapiens) (UniProt P68400); conditions: at 0.1 µM
# [5] = target: Casein kinase II subunit alpha (Homo sapiens) (UniProt P68400); conditions: at 1 µM
# [6] = target: T2, Inhibitor of nuclear factor kappa-B kinase subunit alpha (Homo sapiens) (UniProt O15111); conditions: at 0.1 µM
# T2 sequence (whole entry): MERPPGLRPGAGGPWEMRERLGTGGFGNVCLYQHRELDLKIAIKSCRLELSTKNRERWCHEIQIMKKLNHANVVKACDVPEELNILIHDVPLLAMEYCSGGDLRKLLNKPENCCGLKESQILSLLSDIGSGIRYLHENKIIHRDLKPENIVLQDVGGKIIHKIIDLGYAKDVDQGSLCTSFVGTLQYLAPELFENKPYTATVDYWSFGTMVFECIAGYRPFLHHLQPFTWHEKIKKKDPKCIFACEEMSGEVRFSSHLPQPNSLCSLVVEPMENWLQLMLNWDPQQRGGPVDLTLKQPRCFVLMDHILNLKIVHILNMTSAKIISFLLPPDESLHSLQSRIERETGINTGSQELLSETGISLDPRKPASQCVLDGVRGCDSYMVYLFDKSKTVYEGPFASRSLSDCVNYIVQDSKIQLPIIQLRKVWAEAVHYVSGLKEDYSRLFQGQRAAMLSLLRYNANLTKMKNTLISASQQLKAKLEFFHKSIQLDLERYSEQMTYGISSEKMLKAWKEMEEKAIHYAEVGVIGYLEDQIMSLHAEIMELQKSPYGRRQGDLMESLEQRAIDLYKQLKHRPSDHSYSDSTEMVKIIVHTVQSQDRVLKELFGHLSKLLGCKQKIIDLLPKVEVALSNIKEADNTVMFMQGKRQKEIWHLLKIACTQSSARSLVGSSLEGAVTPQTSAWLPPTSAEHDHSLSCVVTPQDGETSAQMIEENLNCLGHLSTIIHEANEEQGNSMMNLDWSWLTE
# [7] = target: T2, Inhibitor of nuclear factor kappa-B kinase subunit alpha (Homo sapiens); conditions: at 1 µM
# [8] = target: T3, Inhibitor of nuclear factor kappa-B kinase subunit beta (Homo sapiens) (UniProt O14920); conditions: at 0.1 µM
# T3 sequence (whole entry): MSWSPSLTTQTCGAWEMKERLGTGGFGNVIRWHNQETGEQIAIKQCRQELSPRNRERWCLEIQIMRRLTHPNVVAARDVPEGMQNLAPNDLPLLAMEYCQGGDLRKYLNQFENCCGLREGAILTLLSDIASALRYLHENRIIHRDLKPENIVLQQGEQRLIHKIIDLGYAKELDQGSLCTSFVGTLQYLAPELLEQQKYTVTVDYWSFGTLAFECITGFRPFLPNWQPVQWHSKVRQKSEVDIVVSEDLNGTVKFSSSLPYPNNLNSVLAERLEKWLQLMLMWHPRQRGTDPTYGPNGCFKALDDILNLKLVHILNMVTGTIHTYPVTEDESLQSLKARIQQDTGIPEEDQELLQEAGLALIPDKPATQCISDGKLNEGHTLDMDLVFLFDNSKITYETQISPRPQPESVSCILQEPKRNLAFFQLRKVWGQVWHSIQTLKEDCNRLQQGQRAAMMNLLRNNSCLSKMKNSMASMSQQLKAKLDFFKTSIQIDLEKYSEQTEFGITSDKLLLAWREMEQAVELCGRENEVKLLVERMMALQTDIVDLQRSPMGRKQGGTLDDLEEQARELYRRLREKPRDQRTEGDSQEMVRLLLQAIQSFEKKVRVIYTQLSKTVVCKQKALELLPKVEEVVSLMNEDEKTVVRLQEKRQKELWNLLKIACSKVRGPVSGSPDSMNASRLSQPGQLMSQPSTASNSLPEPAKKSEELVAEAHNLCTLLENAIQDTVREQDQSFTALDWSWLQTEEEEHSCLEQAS
# [9] = target: T3, Inhibitor of nuclear factor kappa-B kinase subunit beta (Homo sapiens); conditions: at 1 µM
# [10] = target: T4, Inhibitor of nuclear factor kappa-B kinase subunit epsilon (Homo sapiens) (UniProt Q14164); conditions: at 0.1 µM
# T4 sequence (whole entry): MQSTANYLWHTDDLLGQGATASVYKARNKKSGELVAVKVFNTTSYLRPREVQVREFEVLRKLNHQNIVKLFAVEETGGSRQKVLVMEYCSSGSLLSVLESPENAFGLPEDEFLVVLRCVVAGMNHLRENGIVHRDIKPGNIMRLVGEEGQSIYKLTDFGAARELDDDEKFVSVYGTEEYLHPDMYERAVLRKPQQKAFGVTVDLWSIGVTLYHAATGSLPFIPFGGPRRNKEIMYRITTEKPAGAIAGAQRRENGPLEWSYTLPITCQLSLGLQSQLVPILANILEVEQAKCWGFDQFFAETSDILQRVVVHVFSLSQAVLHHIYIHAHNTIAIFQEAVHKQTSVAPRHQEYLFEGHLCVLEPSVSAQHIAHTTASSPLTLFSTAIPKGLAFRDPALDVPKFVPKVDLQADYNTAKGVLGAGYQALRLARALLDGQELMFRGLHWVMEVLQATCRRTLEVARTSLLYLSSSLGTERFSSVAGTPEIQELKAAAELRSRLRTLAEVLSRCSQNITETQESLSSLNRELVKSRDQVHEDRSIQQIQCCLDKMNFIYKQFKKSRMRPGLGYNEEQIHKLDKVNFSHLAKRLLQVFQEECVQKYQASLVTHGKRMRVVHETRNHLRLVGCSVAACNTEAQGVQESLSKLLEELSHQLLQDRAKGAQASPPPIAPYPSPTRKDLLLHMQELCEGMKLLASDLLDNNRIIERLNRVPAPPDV
# [11] = target: T4, Inhibitor of nuclear factor kappa-B kinase subunit epsilon (Homo sapiens); conditions: at 1 µM
# [12] = target: T5, Serine/threonine-protein kinase Nek1 (Homo sapiens) (UniProt Q96PY6); conditions: at 0.1 µM
# T5 sequence (whole entry): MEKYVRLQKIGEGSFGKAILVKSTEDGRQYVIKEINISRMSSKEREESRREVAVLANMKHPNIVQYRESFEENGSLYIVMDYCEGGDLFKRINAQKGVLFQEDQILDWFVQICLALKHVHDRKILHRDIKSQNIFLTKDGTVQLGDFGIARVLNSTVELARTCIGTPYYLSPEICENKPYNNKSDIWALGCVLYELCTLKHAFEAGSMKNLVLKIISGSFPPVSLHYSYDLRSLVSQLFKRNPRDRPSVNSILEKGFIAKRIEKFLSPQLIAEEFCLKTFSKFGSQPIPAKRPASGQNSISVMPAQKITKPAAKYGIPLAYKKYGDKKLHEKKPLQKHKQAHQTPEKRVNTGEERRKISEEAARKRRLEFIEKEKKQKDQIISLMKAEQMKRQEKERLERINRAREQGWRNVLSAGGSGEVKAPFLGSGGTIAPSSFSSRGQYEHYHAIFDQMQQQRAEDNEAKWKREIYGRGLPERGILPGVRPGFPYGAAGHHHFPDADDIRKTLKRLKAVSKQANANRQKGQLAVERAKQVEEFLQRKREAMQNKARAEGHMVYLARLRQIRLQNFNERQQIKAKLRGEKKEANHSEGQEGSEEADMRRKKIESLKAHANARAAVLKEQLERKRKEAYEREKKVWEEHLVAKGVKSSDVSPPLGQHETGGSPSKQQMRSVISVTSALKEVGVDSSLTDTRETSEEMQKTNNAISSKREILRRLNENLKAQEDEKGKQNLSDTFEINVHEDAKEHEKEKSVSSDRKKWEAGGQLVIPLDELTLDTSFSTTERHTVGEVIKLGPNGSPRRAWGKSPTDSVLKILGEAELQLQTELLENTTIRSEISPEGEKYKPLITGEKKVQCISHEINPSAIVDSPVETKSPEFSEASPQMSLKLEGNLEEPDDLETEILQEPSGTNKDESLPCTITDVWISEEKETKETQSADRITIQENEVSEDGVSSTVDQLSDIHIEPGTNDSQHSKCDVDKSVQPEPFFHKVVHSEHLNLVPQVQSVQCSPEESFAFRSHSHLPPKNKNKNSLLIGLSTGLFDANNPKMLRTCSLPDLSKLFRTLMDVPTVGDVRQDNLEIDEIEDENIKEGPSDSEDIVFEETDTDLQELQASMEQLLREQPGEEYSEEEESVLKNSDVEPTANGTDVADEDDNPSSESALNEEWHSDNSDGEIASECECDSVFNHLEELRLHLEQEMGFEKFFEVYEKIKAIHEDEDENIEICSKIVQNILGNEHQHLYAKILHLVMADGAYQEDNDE
# [13] = target: T5, Serine/threonine-protein kinase Nek1 (Homo sapiens); conditions: at 1 µM
# [14] = target: T6, Serine/threonine-protein kinase Nek2 (Homo sapiens) (UniProt P51955); conditions: at 0.1 µM
# T6 sequence (whole entry): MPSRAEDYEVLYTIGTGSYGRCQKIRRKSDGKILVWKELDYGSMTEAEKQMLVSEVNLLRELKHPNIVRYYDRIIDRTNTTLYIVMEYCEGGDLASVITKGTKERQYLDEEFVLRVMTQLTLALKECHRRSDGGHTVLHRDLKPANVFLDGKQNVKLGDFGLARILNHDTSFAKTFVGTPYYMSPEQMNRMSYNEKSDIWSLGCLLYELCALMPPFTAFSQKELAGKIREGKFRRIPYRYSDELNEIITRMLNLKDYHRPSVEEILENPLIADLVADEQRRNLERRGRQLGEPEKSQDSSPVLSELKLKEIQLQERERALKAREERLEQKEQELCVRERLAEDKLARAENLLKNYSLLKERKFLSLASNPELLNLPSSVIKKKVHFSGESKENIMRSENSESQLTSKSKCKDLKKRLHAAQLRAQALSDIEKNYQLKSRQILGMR
# [15] = target: T6, Serine/threonine-protein kinase Nek2 (Homo sapiens); conditions: at 1 µM
# [16] = target: Serine/threonine-protein kinase Nek6 (Homo sapiens) (UniProt Q9HC98); conditions: at 0.1 µM
# [17] = target: Serine/threonine-protein kinase Nek6 (Homo sapiens) (UniProt Q9HC98); conditions: at 1 µM
# [18] = target: Serine/threonine-protein kinase Nek7 (Homo sapiens) (UniProt Q8TDX7); conditions: at 0.1 µM
# [19] = target: Serine/threonine-protein kinase Nek7 (Homo sapiens) (UniProt Q8TDX7); conditions: at 1 µM
# [20] = target: T7, Serine/threonine-protein kinase Nek9 (Homo sapiens) (UniProt Q8TD19); conditions: at 0.1 µM;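 further: reported value is the mean percent inhibition of NEK9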
# T7 sequence (whole entry): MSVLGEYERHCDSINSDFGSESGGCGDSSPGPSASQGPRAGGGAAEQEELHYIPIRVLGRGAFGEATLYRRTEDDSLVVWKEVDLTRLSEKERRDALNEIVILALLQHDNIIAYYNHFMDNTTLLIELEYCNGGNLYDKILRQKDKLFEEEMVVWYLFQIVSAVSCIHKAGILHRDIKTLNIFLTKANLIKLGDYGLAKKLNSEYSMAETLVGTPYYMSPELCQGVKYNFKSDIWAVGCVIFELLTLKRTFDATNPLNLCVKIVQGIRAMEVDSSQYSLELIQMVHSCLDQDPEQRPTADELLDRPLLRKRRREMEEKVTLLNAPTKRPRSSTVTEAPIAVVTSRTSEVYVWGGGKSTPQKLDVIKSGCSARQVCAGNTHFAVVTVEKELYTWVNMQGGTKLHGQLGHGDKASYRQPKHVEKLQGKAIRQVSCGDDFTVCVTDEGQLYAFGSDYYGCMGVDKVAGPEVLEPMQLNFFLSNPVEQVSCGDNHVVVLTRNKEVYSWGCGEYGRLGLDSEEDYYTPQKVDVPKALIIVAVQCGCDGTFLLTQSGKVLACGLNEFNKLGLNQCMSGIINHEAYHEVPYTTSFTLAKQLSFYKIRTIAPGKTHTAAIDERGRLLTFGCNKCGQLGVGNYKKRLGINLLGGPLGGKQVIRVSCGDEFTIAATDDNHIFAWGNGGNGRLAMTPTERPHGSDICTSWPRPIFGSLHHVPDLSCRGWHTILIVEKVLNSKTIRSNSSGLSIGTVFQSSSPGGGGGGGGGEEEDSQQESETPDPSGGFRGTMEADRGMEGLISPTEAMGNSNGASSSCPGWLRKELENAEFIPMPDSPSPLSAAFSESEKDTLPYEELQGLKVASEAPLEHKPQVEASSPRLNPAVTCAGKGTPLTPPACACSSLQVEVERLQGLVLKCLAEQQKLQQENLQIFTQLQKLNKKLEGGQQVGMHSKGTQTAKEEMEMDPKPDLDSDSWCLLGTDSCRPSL
# Chain of Serine/threonine-protein kinase Nek6 (Homo sapiens) (Q9HC98 whole entry): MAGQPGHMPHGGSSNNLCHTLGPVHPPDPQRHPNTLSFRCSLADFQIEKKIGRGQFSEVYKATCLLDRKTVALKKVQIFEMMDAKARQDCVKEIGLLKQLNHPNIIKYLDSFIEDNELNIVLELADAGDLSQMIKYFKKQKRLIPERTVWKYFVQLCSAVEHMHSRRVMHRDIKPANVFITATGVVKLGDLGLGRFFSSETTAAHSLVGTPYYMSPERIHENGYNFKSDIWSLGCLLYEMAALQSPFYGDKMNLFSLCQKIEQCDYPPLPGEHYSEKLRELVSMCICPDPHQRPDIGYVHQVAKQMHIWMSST
# Chain of Casein kinase II subunit alpha (Homo sapiens) (P68400 whole entry, looked up): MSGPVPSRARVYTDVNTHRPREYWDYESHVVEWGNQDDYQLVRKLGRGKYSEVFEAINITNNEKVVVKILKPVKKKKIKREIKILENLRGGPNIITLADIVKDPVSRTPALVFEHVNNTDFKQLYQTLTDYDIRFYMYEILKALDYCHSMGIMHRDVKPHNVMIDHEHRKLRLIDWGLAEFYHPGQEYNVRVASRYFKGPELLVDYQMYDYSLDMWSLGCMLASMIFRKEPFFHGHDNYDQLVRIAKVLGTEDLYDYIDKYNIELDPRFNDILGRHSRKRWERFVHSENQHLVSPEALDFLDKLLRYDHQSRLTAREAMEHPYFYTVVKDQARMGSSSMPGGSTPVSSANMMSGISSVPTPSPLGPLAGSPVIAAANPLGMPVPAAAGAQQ
# Chain of Serine/threonine-protein kinase Nek7 (Homo sapiens) (Q8TDX7 whole entry, looked up): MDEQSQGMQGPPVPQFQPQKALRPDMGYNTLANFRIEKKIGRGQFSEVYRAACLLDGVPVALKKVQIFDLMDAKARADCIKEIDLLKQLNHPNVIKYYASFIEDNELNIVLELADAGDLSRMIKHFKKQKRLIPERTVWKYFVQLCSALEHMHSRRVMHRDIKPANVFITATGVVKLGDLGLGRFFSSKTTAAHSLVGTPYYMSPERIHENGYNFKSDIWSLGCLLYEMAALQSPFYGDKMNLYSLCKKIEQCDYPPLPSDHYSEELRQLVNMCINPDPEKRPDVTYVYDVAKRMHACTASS
# Chain of Sphingosine kinase 1 (Homo sapiens) (Q9NYA1 whole entry): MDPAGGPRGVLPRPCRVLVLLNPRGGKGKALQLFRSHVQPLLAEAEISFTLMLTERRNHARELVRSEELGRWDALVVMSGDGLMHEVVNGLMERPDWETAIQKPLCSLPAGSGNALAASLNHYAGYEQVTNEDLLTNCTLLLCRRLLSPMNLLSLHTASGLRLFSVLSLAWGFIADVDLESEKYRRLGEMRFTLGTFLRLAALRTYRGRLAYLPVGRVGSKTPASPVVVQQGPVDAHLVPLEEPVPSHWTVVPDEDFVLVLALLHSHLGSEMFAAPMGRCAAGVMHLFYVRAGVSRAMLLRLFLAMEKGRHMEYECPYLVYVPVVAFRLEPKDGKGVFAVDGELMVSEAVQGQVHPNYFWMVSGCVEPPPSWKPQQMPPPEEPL
structure (smiles),measurement,setting,value
O=C1NC(=O)C(c2cccc(Cl)c2)=C1Nc1ccc(O)c(Cl)c1,inhibition,[1],-1.72%
same,inhibition,[2],-1.48%
same,inhibition,[3],-0.07%
same,inhibition,[4],-2.69%
same,inhibition,[5],-1.28%
same,inhibition,[6],0.7%
same,inhibition,[7],0.73%
same,inhibition,[8],-0.95%
same,inhibition,[9],-3.39%
same,inhibition,[10],-0.3%
same,inhibition,[11],0.33%
same,inhibition,[12],0.25%
same,inhibition,[13],0.17%
same,inhibition,[14],1.39%
same,inhibition,[15],1.51%
same,inhibition,[16],-0.33%
same,inhibition,[17],-3.08%
same,inhibition,[18],1.78%
same,inhibition,[19],1.51%
same,inhibition,[20],1.58%
